From PubChem BioAssay (NCI) come the findings set out here.

Each structure is given as a SMILES string. “And” between values parts separate entries of the source, which are not always exact repeats. Equal entries are not always repeated. This is part of a sample that, as a whole, favours compounds with a hit. Of some 83,000 tested, about 20% had one in any assay.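 Treatment: one concentration, 48 hours, 96-well format. Scoring: percent growth, with anything below 10 considered active.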 The source made the active and inactive calls.

The test system of the assay is MDA-MB-468 breast. Kind of assay: NCI-60 one-dose screen, 48 h (100 = growth as untreated, 0 = no growth, -100 = all killed). The settings on record: 10 µM unless noted.
Consider `COC(=O)c1c2c(c[n+]([O-])c1C)C(=O)C(NCc1ccccc1)=CC2=O`, for which the growth was -57.7% (active). Under `COc1cc2c(cc1OCCCOC1=C=C=C(c3ccc4c(c3)c3cc(-c5ccc(OCCCOc6cc7c(cc6OC)C(=O)N6CCC[C@H]6C=N7)cc5)ccc3n4S(=O)(=O)c3ccc(C)cc3)C=C1)N=C[C@@H]1CCCN1C2=O` stands -17% (active); under `CCCOC(=O)c1nc(N(CC2CCCCC2)C(=O)NC)sc1/N=C/c1ccccc1`, -18.8% (active). Turning to `CN1CCN(Cc2ccc(NC(=O)c3cncc(C#Cc4cnc5ccc(N6CCN(C)CC6)nn45)c3)cc2C(F)(F)F)CC1`, the growth is -75.2% (active). As for `COc1ccc2nccc(/C=C/c3ccnc4ccc(OC)cc34)c2c1`, the growth is 110% (inactive). For the compound `CCN(CC)c1ccc(/C=N/NC(=O)CSc2nc3ccccc3c(=O)n2Cc2ccc(S(N)(=O)=O)cc2)c(O)c1`, the growth is -11% (active). In the case of `C#CCOc1c(OC)cc(C(=O)/C(C)=C/c2cccc(N=[N+]=[N-])c2)cc1OC`, the growth was 24.2% (inactive). Under `COc1cc(-c2ccc(-[n+]3nc(-c4ccc([N+](=O)[O-])cc4)nn3-c3ccc([N+](=O)[O-])cc3)c(OC)c2)ccc1-[n+]1nc(-c2ccc([N+](=O)[O-])cc2)nn1-c1ccc([N+](=O)[O-])cc1` stands -62.2% (active). For `O=C(C1=Cc2cc3ccccc3n2Cc2cnnn21)c1ccc(F)cc1`, the growth is 99.4% (inactive). `COc1ccc2c(CCC(c3ccccc3)c3ccccc3)c3[n+](cc2c1OC)CCc1cc2c(cc1-3)OCO2`: the growth was -29.9% (active). With `CS(=O)(=O)c1nccc(-c2c(-c3cccc(OCc4ccccc4)c3)nc3sccn23)n1`, the growth was -65.1% (active). As to `CC(c1ccccc1)n1ccnc1CO` (stereo not given), the growth is 101% (inactive). For the compound `CC(CC(CCC(=O)O)(c1ccccc1)c1ccccc1)N(C)C` (stereo not given), the growth was 98.4% (inactive). The value for `O=C1CCn2c1c(O)c1ccccc1c2=O` was 105% (inactive); that for `O=C(/C=C/c1ccc([N+](=O)[O-])o1)NNC(=O)c1cc2ccccc2cc1O` was 6.09% (active). Under `Cn1cc(-c2cc3ncnc(Nc4ccc(CC(=O)Nc5nc(C(C)(C)C)cs5)cc4)c3s2)cn1` stands 31.2% (inactive); under `CCCc1ccnc(NS(=O)(=O)c2ccc(N)cc2)n1`, 8.05% (active); under `ClC1(Cl)C2CCCCCCC21` (stereo not given), 118% (inactive). Under `C[C@@H](C(=O)O)c1ccc2c3cc(Cl)ccc3n(Cc3cc(=O)oc4ccc(Cl)cc34)c2c1` stands 113% (inactive); under `CN(C)c1ccc(/C=C/C(=O)c2ccccc2)cc1`, 90.3% (inactive); under `C=CC1=C(C)C2=NC1=CC1=NC(=CC3=C(C)C4=C(O)C(C(=O)O)C(=C5NC(=C2)C(C)C5CCC(=O)O)C4=N3)C(CC)=C1C` (stereo not given), 115% (inactive). For `COc1ccc(C(=O)/C=C/c2cc3ccccc3[nH]c2=O)cc1`, the growth is 17.6% (inactive).

Take `Brc1ccc(-c2cc(-c3ccc4c(c3)OC=CO4)n[nH]2)s1`: the growth is -13.5% (active).

On to `N#C/C(=C\c1ccc(C(F)(F)F)cc1)c1cc2ccccc2[nH]1`, for which the growth is 96.9% (inactive).

On to `O=C1c2ccccc2C(=O)c2sc(Nc3cccc(Cl)c3)nc21`, for which the growth was 13.2% (inactive). Under `O=C(CN1CCN(c2cc(=O)n(-c3ccccc3)c3ccccc23)CC1)Nc1ccc(F)cc1` stands 9.45% (active); under `O=S1(=O)C=C(c2ccccc2)C(c2ccccc2)=C1`, -68.5% (active); under `ClC(Cl)c1nc(-c2ccco2)n2nc(-c3ccccc3)cc2n1`, -54.2% (active).

As for `O=C1ON=[N+](c2ccc(Cc3ccc([N+]4=NOC(=O)C4CN4CCOCC4)cc3)cc2)C1CN1CCOCC1` (stereo not given), the growth is 11.4% (inactive). In the case of `COc1cc(/C=C2\CN(S(=O)(=O)c3ccc(C)cc3)C/C(=C\c3cc(CN4CCOCC4)c(O)c(OC)c3)C2=O)cc(CN2CCOCC2)c1O`, the growth was -45.9% (active). On to `C=C[C@@H]1C[C@@H]2Cc3cc(Cl)ccc3N1O2`, for which the growth is 95.1% (inactive). For the compound `COc1ccc(CCc2nc3cc(-c4c(C)noc4C)ccc3n2CCN2CCOCC2)cc1`, the growth is 9.69% (active).

Regarding `CCN(CC)c1ccc2cc(NC(=O)OCCNC(=O)CCNC(=O)[C@H](CC(C)C)NC(=O)C(C)(C)NC(=O)C(C)(C)NC(=O)[C@H](CC(C)C)NC(=O)CCNC(=O)C(C)(C)NC(=O)[C@H](CC(C)C)NC(=O)CCNC(=O)[C@@](C)(CC)NC(=O)[C@H](C)NC(=O)CCNC(=O)C(C)(C)NC(=O)[C@H](C)NC(=O)[C@@H]3CCCN3C(=O)[C@@](C)(CC)NC(=O)[C@H](Cc3ccccc3)NC(=O)C3CCCN3C(=O)C(C)(C)NC(=O)C3CCCN3C(=O)C(C)(C)NC(C)=O)c(=O)oc2c1` (stereo not given in full), the growth was -83% (active).

On to `COc1c(O)c(O)cc2c3c(oc12)CC(c1ccc2c(c1)OCO2)CC3=O` (stereo not given), for which the growth is 79.9% (inactive).

As to `CN(C)CCN1C(=O)c2ccc3c4c(ccc(c24)C1=O)C(=O)N(CCN=C=S)C3=O`, the growth is -88.8% (active). In the case of `CCOC(=O)CN1/C(=N/c2sc3c(c2C(=O)OCC)CCN(C(=O)OCC)C3)SC(=O)/C1=C\C(=O)OC`, the growth is 79.6% (inactive). On to `COc1cc(/C=C/C(=O)N2CCN(C(=O)c3cc(OC)c(OC)c(OC)c3)CC2)ccc1OCCCOc1cc2c(cc1OC)C(=O)N1CCC[C@H]1C=N2`, for which the growth was -34.6% (active). In the case of `Oc1c(Cl)cc(Cl)c2cccnc12`, the growth was 61% (inactive) and 42.6% (inactive).

Regarding `COc1cc2c(cc1OC)C1CCN3C(=O)CCC3N1CC2` (stereo not given), the growth is 107% (inactive).

Take `CCOC(=O)C1=NNC(c2ccc(Cl)cc2)C1C(=O)N1C(=S)NC(=O)C1CC(C)C` (stereo not given): the growth is 102% (inactive).
